The record followed here is PubChem BioAssay (Tox21).

For assay [1], the target named is Thyrotropin-releasing hormone receptor (Homo sapiens) (UniProt P34981). Put plainly: qHTS assay to identify small molecule agonists of the thyrotropin-releasing hormone receptor (TRHR) signaling pathway (AID 1346891; calls by dose curve;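 also: HEK293 cells expressing TRHR with calcium dye readout; series mostly up to about 58 µM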). In a few lines: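 Compounds were tested as agonists at 15 concentrations, in triplicate, on TRHR-Hek293 cells; calcium-sensitive dye fluorescence was recorded for 3 min following addition.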
Thyrotropin-releasing hormone receptor (Homo sapiens), sequence (P34981 whole entry, looked up): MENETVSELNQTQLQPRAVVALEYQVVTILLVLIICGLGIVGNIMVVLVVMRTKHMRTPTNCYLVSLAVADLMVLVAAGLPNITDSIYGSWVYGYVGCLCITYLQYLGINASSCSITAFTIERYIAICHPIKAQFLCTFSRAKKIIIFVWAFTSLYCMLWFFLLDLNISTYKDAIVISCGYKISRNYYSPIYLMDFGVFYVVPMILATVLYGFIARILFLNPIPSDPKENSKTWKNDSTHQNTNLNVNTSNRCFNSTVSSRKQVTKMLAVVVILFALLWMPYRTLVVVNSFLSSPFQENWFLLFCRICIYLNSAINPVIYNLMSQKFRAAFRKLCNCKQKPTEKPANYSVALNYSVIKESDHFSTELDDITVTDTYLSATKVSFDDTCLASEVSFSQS

Assay [2] can be described thus: Human pregnane X receptor (PXR) small molecule agonists, qHTS cell viability counter screen (AID 1346977). Also: nearly all actives have a fitted effect of over 50% in size. Also: potency is read from the fitted curve at half-maximal effect. Summed up:
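Viability counter screen: CellTiter-Fluor signal in PXR-Luc HepG2 cells, 24hr compound exposure, 37C, 5% CO2.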
(In general: qHTS replaces the single test concentration by a dilution series.)

Assay [3] can be described thus: Caspase-3/7 induction in HepG2 cells by small molecules, qHTS assay (AID 1346978). Also: nearly all actives have a fitted effect of over 15% in size. Summed up: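 Wild-type HepG2 cells (2,000/well) were settled 5 h at 37 C, 5% CO2, then exposed to compounds in DMSO for 17 h. Caspase-3/7 activity was read by luminescence 30 min after adding Caspase-Glo 3/7 reagent at room temperature.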
The nature of assay [4]: Caspase-3/7 induction in CHO-K1 cells by small molecules, qHTS cell viability counter screen (AID 1346979). Also: nearly all actives have a fitted effect of over 35% in size. Also: potency is read from the fitted curve at half-maximal effect. Summed up:
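Viability readout by fluorescence (CellTiter-Fluor) on wild-type CHO-K1 cells exposed for 16hr at 37C and 5% CO2 to compounds delivered in DMSO; reagent incubated 1hr before reading.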

The nature of assay [5]: Caspase-3/7 induction in CHO-K1 cells by small molecules, qHTS assay (AID 1346980). Also: nearly all actives have a fitted effect of over 15% in size. In a few lines: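 Wild-type cells were seeded at 1,500 per well and settled 5 hr at 37 C, 5% CO2, then exposed to DMSO-dissolved compounds for 17 hr. Caspase-Glo 3/7 reagent was added, and luminescence was read after 30min at room temperature.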
Assay [6] can be described thus: Caspase-3/7 induction in HepG2 cells by small molecules, qHTS cell viability counter screen (AID 1346981). Also: nearly all actives have a fitted effect of over 30% in size. Also: potency is read from the fitted curve at half-maximal effect. In a few lines: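 Fluorescence read-out of live-cell protease activity (CellTiter-Fluor) after 1 hr with reagent. This was measured in the same wells as the caspase-3/7 luminescence, on HepG2 cells exposed to DMSO-dissolved compounds for 16 hr at 37 C.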
Assay [7] addresses Nuclear receptor subfamily 1 group I member 2 (Homo sapiens) (UniProt O75469). Put plainly: Human pregnane X receptor (PXR) small molecule agonists, qHTS assay (AID 1346982). Also: nearly all actives have a fitted effect of over 35% in size. Also: potency is read from the fitted curve at half-maximal effect. Summed up: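 HepG2 PXR-Luc reporter line, 5% charcoal-stripped FBS; 5 hr pre-incubation, compound (DMSO) 24 hr at 37 C/5% CO2; ONE-Glo 30 min RT; luminescence read-out.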
For assay [8], the target named is Nuclear receptor subfamily 1 group I member 2 (Rattus norvegicus) (UniProt Q9R1A7). Put plainly: Rat pregnane X receptor (rPXR) activation by small molecules, qHTS assay (AID 1346983). Also: nearly all actives have a fitted effect of over 20% in size. As to conditions: rPXR luciferase reporter cells, One-Glo luminescence, 24 h; max activation: hits give high values. In a few lines: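 Cell-based rPXR luciferase reporter assay, 2,000 cells per well, rested 5hr at 37 C before compound addition in DMSO, then 24 hr at 37 C. One-Glo reagent was added and luminescence read after 30 min at room temperature.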
Nuclear receptor subfamily 1 group I member 2 (Rattus norvegicus), sequence (Q9R1A7 whole entry, looked up): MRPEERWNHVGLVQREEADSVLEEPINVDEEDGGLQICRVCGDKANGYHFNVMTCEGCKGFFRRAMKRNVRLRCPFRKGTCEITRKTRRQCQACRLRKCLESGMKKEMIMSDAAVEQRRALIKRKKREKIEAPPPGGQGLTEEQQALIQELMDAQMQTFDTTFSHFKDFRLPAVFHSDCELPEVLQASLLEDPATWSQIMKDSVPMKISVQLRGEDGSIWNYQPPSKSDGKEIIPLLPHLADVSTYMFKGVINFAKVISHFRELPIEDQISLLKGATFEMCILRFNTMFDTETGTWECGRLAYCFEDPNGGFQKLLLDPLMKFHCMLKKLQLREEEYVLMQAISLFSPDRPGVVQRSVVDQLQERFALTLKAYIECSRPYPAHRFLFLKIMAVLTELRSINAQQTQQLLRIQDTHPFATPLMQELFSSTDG

Assay [9] deals with Nuclear receptor subfamily 1 group I member 2 (Homo sapiens) (UniProt O75469). Put plainly: CYP3A4 induction through human pregnane X receptor (PXR) by small molecules, qHTS assay (AID 1346984). Also: nearly all actives have a fitted effect of over 40% in size. In a few lines: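 HepG2-derived DPX-2 line carrying PXR plus a CYP3A4-promoter luciferase reporter; cells plated 5 hr, compound-exposed 24 hr at 37C. CYP3A4 activity probed with 3uM (final) Luciferin-IPA for 3hr, then luciferase read after One-Glo.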
Nuclear receptor subfamily 1 group I member 2 (Homo sapiens), sequence (O75469 whole entry, looked up): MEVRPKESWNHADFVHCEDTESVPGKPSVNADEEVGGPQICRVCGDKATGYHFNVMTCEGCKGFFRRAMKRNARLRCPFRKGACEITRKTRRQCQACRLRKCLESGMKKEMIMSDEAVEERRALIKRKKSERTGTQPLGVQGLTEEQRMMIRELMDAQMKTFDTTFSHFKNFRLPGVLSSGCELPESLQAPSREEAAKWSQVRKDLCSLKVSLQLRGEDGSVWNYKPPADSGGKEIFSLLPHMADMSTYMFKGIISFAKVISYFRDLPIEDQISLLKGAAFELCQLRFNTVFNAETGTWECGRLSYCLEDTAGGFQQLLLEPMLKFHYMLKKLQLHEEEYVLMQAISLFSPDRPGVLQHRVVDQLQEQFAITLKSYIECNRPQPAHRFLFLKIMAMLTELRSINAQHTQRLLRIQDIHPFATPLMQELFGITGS

Assay [10] has the same target. The assay can be described thus: Human pregnane X receptor (PXR) activation by small molecules, qHTS assay (AID 1346985). Also: nearly all actives have a fitted effect of over 40% in size. Summed up: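 DPX-2 cells (HepG2 co-transfected with a PXR response element and a CYP3A4-promoter luciferase construct) were seeded at 2,000 per well, rested 5 hr at 37C, then exposed to DMSO-dissolved compounds for 24 hr. Activation was read as luciferase luminescence.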

The target of assay [11] is Cytochrome P450 2C9 (Homo sapiens) (UniProt P11712). Put plainly: Cytochrome P450 Family 2 Subfamily C Member 9 (CYP2C9) small molecule antagonists: luciferase reporter qHTS assay (AID 1671198). Also: nearly all actives have a fitted effect of over 50% in size. Also: potency is read from the fitted curve at half-maximal effect. Summed up: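 CYP2C9 activity was measured with a P450-Glo proluciferin substrate. Enzyme–substrate mix was held with compound for 10 min at room temperature, then NADPH regeneration solution was added for 1 h at 37C. Luciferin product was read as luminescence.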
Cytochrome P450 2C9 (Homo sapiens), sequence (P11712 whole entry, looked up): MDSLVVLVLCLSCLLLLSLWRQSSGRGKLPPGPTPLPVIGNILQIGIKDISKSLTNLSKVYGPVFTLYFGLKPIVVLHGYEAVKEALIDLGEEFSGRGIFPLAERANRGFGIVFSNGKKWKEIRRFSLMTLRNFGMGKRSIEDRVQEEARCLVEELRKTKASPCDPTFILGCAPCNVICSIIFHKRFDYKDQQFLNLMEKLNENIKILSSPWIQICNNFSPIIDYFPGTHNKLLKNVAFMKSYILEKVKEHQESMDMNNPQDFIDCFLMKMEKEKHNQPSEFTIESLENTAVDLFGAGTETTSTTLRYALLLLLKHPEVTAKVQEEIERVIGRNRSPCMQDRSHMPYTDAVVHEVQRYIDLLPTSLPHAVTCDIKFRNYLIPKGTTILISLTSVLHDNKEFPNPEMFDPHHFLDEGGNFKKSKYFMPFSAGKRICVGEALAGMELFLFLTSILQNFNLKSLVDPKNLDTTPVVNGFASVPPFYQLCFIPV
In general terms: Reporter assays use an easily measured gene product as a stand-in for the process of interest.

Assay [12] has as its target Cytochrome P450 1A2 (Homo sapiens) (UniProt P05177). The assay can be described thus: Cytochrome P450 Family 1 Subfamily A Member 2 (CYP1A2) small molecule antagonists: luciferase reporter qHTS assay (AID 1671199). Also: nearly all actives have a fitted effect of over 50% in size. Also: potency is read from the fitted curve at half-maximal effect. In a few lines: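 Luminescence readout (relative luminescence units) after luciferin detection reagent, 20 min RT. Preceded by 1 h room-temperature CYP1A2 reaction with NADPH regeneration solution following 10 min compound preincubation with enzyme and proluciferin substrate. Furafylline positive control.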

Assay [13] concerns the target Cytochrome P450 3A4 (Homo sapiens) (UniProt P08684). Put plainly: Cytochrome P450 Family 3 Subfamily A Member 4 (CYP3A4) small molecule antagonists: luciferase reporter qHTS assay (AID 1671201). Also: series mostly up to about 120 µM; nearly all actives have a fitted effect of over 50% in size. In a few lines: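 Relative luminescence units after 20 min with luciferin detection reagent served as read-out. Beforehand, CYP3A4 turned over a proluciferin substrate for 1 h at room temperature with NADPH regeneration, following 10 min compound preincubation.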

The target in assay [14] is Cytochrome P450 2D6 (Homo sapiens) (UniProt P10635). The assay can be described thus: Cytochrome P450 Family 2 Subfamily D Member 6 (CYP2D6) small molecule antagonists: luciferase reporter qHTS assay (AID 1671196). Also: nearly all actives have a fitted effect of over 50% in size. Also: potency is read from the fitted curve at half-maximal effect. In a few lines: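 Luminogenic proluciferin substrate, CYP2D6 enzyme; 10 min RT preincubation with compound, NADPH regeneration system added, 1 h RT. Stop/detection reagent, 20 min RT, luminescence read (RLU). Signal proportional to CYP activity.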
Cytochrome P450 2D6 (Homo sapiens), sequence (P10635 whole entry, looked up): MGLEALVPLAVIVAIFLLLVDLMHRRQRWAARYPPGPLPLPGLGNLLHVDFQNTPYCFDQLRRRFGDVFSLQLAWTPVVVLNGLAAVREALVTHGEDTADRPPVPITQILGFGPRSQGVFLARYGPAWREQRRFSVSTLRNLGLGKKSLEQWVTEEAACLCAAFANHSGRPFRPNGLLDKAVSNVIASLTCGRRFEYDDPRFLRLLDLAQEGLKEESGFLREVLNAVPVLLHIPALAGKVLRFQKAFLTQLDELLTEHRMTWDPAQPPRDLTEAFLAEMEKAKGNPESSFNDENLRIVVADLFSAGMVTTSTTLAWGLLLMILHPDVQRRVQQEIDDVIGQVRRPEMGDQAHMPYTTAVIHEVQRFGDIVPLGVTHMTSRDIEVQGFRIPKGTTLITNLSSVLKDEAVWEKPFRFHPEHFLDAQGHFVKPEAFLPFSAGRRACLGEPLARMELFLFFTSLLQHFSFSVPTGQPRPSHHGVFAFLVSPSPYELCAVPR

Assay [15] concerns the target Cytochrome P450 2C19 (Homo sapiens) (UniProt P33261). The assay can be described thus: Cytochrome P450 Family 2 Subfamily C Member 19 (CYP2C19) small molecule antagonists: luciferase reporter qHTS assay (AID 1671197). Also: nearly all actives have a fitted effect of over 65% in size. Also: potency is read from the fitted curve at half-maximal effect. Summed up:
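Inhibition of CYP2C19 was scored from loss of luminescence in a P450-Glo proluciferin substrate assay, NADPH-started and run 1 h at 37C, with ketoconazole as positive control.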

For assay [16], the target named is Voltage-gated inwardly rectifying potassium channel KCNH2 (Homo sapiens) (UniProt Q12809). Put plainly: Human Ether-a-go-go-Related Gene (hERG) channel small molecule antagonists: fluorescence cell-based qHTS assay (AID 1671200). Also: nearly all actives have a fitted effect of over 50% in size. Also: potency is read from the fitted curve at half-maximal effect. In a few lines:
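Thallium served as the potassium surrogate; its influx into dye-loaded U2OS cells carrying the channel was measured by fluorescence over 2 min.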
Background: The hERG channel carries a current that helps repolarise heart muscle cells.

Unmarked numbers belong to inactive results. Results filed as inconclusive are left out. Calls of active or inactive are those of the source. Unless noted, calls follow the shape of the dose curve; as a rule, active = well fitted curve in the direction sought with a large enough effect in the repeat runs; inconclusive = weak or mixed curves; inactive = no such curve, though single readings can be large; an effect the other way counts as inactive or inconclusive.
% is scaled to controls: 0 for no effect and ±100 for the full control effect.

Cytochrome P450 3A4 (Homo sapiens), sequence (P08684 whole entry, looked up): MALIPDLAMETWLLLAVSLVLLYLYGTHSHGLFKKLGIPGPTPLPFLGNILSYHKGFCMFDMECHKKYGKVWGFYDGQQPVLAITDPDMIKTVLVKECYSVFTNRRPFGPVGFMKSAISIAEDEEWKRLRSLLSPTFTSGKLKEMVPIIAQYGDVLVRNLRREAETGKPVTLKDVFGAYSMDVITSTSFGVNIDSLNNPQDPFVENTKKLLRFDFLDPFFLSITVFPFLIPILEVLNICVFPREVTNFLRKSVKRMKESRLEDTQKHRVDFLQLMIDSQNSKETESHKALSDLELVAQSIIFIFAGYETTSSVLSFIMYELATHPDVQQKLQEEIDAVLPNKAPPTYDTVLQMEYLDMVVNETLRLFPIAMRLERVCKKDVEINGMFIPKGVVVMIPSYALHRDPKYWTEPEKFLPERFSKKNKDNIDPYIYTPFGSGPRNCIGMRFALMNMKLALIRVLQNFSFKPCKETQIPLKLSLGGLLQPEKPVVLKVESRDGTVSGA
Voltage-gated inwardly rectifying potassium channel KCNH2 (Homo sapiens), sequence (Q12809 whole entry, looked up): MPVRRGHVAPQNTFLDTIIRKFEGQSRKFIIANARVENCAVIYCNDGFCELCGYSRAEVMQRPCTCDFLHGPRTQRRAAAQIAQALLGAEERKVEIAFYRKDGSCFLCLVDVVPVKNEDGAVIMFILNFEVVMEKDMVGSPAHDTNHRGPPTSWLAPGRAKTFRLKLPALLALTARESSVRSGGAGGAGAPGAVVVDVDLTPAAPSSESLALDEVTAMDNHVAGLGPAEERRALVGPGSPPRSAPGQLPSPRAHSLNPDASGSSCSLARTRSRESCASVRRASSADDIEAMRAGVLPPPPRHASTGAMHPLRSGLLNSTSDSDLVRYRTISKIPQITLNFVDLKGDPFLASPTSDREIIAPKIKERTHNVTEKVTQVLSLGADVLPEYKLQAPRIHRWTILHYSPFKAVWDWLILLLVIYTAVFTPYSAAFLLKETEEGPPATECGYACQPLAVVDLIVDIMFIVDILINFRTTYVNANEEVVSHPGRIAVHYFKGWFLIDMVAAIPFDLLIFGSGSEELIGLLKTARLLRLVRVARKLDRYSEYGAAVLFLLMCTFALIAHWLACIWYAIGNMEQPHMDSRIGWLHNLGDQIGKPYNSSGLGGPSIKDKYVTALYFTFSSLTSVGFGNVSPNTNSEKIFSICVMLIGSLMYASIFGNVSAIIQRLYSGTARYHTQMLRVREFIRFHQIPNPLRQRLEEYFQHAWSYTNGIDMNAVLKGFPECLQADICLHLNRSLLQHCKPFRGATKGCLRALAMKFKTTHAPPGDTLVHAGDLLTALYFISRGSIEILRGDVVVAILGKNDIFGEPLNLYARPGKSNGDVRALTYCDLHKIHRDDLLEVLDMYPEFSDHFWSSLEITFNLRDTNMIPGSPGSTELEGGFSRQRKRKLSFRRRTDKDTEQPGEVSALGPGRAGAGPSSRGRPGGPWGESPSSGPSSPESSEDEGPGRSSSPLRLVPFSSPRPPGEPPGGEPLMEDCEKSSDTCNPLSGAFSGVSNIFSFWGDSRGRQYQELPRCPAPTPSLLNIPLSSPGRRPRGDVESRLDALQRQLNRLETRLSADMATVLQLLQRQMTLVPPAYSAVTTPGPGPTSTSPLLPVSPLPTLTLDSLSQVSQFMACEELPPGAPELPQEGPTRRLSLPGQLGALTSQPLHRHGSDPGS
Cytochrome P450 1A2 (Homo sapiens), sequence (P05177 whole entry, looked up): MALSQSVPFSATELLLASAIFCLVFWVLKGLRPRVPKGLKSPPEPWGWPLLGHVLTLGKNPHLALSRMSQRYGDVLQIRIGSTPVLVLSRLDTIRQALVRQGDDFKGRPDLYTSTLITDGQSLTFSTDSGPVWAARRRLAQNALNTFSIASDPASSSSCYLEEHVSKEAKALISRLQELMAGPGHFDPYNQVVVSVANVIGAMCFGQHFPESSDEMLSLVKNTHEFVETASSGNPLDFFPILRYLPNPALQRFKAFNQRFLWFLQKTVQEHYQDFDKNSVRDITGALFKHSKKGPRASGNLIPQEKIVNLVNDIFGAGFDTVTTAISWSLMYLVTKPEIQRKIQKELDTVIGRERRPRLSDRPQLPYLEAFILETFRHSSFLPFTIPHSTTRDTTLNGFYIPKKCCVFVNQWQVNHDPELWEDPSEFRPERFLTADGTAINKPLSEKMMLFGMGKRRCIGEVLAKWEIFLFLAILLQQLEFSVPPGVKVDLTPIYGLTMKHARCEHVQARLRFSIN
Cytochrome P450 2C19 (Homo sapiens), sequence (P33261 whole entry, looked up): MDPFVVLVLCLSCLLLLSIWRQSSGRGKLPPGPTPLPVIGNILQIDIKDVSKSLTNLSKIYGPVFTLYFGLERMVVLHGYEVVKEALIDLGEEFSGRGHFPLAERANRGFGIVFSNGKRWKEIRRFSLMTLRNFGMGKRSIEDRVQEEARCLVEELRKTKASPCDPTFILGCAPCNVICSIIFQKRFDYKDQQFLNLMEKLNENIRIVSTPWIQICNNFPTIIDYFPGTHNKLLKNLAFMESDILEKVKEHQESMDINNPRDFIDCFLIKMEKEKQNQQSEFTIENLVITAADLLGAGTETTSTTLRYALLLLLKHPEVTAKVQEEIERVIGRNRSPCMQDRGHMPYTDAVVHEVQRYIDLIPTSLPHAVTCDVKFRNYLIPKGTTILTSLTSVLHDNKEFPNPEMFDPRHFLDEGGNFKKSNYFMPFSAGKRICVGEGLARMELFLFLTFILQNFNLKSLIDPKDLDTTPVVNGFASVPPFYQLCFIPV

For `CCN(CC)CCNC(=O)c1ccc(NC(C)=O)cc1`, the Potency entry in [1], in [2], in [3], in assay [4], in assay [6] and in assay [7] was “inactive” throughout. Further, the Potency result in [9], in assay [10], in [11], in assay [12] and in assay [13] was “inactive” throughout. Also, in assay [5], the outcome was inactive. The max activation in assay [8] is -1.35%.
Consider `CCOC(=O)OCC`, for which the Potency result in assay [1], in assay [2], in [3], in assay [4], in assay [6] and in [7] was “inactive” in each case. Further, the Potency entry in [15], in assay [11] and in assay [16] was “inactive” throughout. For the same molecule, the outcome in assay [5] was inactive. Also, the Potency was 23.3 µM (active) in assay [14] and 41.5 µM (active) in assay [12].
Regarding `COc1ccc(CCC(=O)c2c(O)cc(O[C@@H]3O[C@H](CO)[C@@H](O)[C@H](O)[C@H]3O[C@@H]3O[C@@H](C)[C@H](O)[C@@H](O)[C@H]3O)cc2O)cc1O`, the Potency result in assay [1], in assay [2], in assay [3], in assay [4], in assay [6] and in [7] was “inactive” each time. The Potency result in [14], in assay [15] and in assay [16] was “inactive” in each case. Also, the result in assay [5] was inactive. For the same molecule, the Potency in [11] was 25.3 µM (active).
Consider `CCCOC(=O)c1ccc(C(=O)OCCC)nc1`, for which the Potency entry in assay [1], in assay [2], in assay [3], in [4], in assay [6] and in [14] was “inactive” throughout. Further, the Potency result in assay [16] is “inactive”. For the same molecule, the outcome in assay [5] was inactive. Also, the Potency was 4.48 µM (active) in [15], 7.1 µM (active) in assay [11] and 11.2 µM (active) in assay [12].
Take `CC(COc1ccc(C(C)(C)C)cc1)OS(=O)OCCCl` (stereo unspecified): the Potency result in [1], in assay [3], in assay [14], in assay [16] and in assay [13] was “inactive” in each case. Further, the Potency in assay [2] is 12.3 µM (active); in assay [4], 10.9 µM (active); in assay [6], 15.4 µM (active); in assay [7], 9.74 µM (active). In addition, in assay [5], the result was inactive.
Consider `CCCCCCCCCCCC[N+](C)(C)CC(=O)[O-]`, for which the Potency result in assay [1], in assay [2], in assay [3], in [4], in assay [6] and in [7] was “inactive” in each case. Moreover, the Potency entry in assay [11] and in [16] was “inactive” each time. Moreover, the molecule was called inactive in [5].
Consider `C[Si](NC1CCCCC1)(NC1CCCCC1)NC1CCCCC1`, for which the Potency result in assay [1], in assay [2], in assay [3], in assay [4], in assay [6] and in assay [7] was “inactive” throughout. The Potency entry in assay [15], in assay [16] and in assay [13] was “inactive” in each case. Further, the molecule was classed as inactive in assay [5].
As to `CCOC(=O)[C@@H](C)Oc1ccc(Oc2nc3ccc(Cl)cc3o2)cc1`, the Potency entry in assay [1], in assay [2], in assay [3], in [4], in assay [6] and in assay [13] was “inactive” throughout. Further, the call in assay [5] was inactive. For the same molecule, the Potency is 61.1 µM (active) in assay [7], 31.7 µM (active) in assay [14], 35.6 µM (active) in [11] and 19.5 µM (active) in assay [16].
Turning to `CCC1(C)CC(=O)NC1=O` (stereo unspecified), the Potency result in assay [1], in assay [2], in assay [3], in assay [4], in assay [6] and in [7] was “inactive” in each case. The Potency result in [9], in assay [10], in assay [14], in assay [15], in [11] and in assay [12] was “inactive” each time. For the same molecule, the Potency result in assay [16] and in assay [13] was “inactive” each time. Further, in assay [5], the result was inactive. In addition, in assay [8], the max activation is -2.98%.
Take `COCC(O)CO` (stereo unspecified): the Potency result in assay [1], in assay [2], in assay [3], in [4], in assay [6] and in assay [7] was “inactive” each time. Besides, the Potency result in [14], in [15], in assay [11], in assay [12], in assay [16] and in assay [13] was “inactive” each time. Besides, in [5], the call was inactive.
